The full ranking holds about 81,000 sequences; the median of “one-hybrid fitness for binding parS DNA” is about -0.17, and the highest 2% start at about 0.51. This excerpt belongs to a sample that is enriched for the highest values.
B1: Caulobacter ParB omega fusion; a variant is named by its letters at X, in order, B8GW30 (parent)
chain: MESVVVGEPGMSEGRRGLGRGLSALLGEVDAAPAQAPGEQLGGSREAPIEILQRNPDQPRRTFREEDLEDLSNSIREKGVLQPILVRPSPDTAGEYQIVAGERAWRAAQRAGLKTVPIMVRELDDLAVLEIGIIENVQRADLNVLEEALSYKVLMEKFERTQENIAQTIGKSXSHVANXMRLLXLPDEVQSYLVSGELTAXHARAIAAAADPVALAKQIIEGGLSVRETEALARKAPNLSAGKSKGGRPPRVKDTDTQALESDLSSVLGLDVSIDHRGSTGTLTITYATLEQLDDLCNRLTRGI

Variants of: B1
Assay: one-hybrid fitness for binding parS DNA (scaled: cognate 1, non-cognate 0); higher = stronger binding
Conditions: with parS DNA site
In short: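 The reporter was HIS3, with the binding site 19 bp from the promoter, in E. coli USO used for bacterial one-hybrid selection of Caulobacter ParB libraries with four specificity codons randomised. Growth was on M9 lacking histidine, with 0.1 mM IPTG and 5 mM 3-AT, for 48 hours at 37°C. Illumina sequencing covered plasmids before and after selection; three replicate libraries were pooled and variants with under 10 reads dropped. A fitness score is the log change in variant-to-wild-type read ratio, rescaled to the cognate and non-cognate references.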

| Variant | one-hybrid fitness for binding parS DNA |
| --- | --- |
| GTSR | ≤ 0.2 |
| ARHM | ≤ 0.2 |
| EPPR | ≤ 0.2 |
| HSQW | ≤ 0.2 |
| LRNA | ≤ 0.2 |
| RARE | ≤ 0.2 |
| HIDW | ≤ 0.2 |
| TFRF | ≤ 0.2 |
| GVCA | ≤ 0.2 |
| RCIP | 0.228 |
| RSPS | 0.541 |
| RPIS | ≤ 0.2 |
| RSYP | ≤ 0.2 |
| RSPN | ≤ 0.2 |
| RSIS | 0.887 |
| RCIS | 1.01 |
| RSYH | ≤ 0.2 |
| RSID | ≤ 0.2 |
| RSIP | ≤ 0.2 |
| RSYS | 1.01 |
| RSPP | ≤ 0.2 |
| TPAQ | ≤ 0.2 |
| CKSG | ≤ 0.2 |
| LRFF | ≤ 0.2 |

| Variant | one-hybrid fitness for binding parS DNA |
| --- | --- |
| RPPS | ≤ 0.2 |
| RCPH | ≤ 0.2 |
| RCPS | 0.88 |
| WVLG | ≤ 0.2 |
| AQAH | ≤ 0.2 |
| QPQI | ≤ 0.2 |
| RNLR | ≤ 0.2 |
| RNLC | 0.736 |
| RNYN | 0.235 |
| RNRH | ≤ 0.2 |
| RNPC | 0.358 |
| RNRD | ≤ 0.2 |
| RNRC | 0.893 |
| RNYD | ≤ 0.2 |
| RNLK | ≤ 0.2 |
| RNIP | ≤ 0.2 |
| RNIC | 0.523 |
| RNYC | 0.719 |
| VAHC | ≤ 0.2 |
| TAIS | ≤ 0.2 |
| PGSI | ≤ 0.2 |
| MKSG | ≤ 0.2 |
| AHRN | ≤ 0.2 |
| SQMR | ≤ 0.2 |

| Variant | one-hybrid fitness for binding parS DNA |
| --- | --- |
| IRKE | ≤ 0.2 |
| RNGC | 0.769 |
| RNSC | 0.848 |
| RNSF | ≤ 0.2 |
| RNHQ | ≤ 0.2 |
| RNCY | 0.235 |
| RNGK | ≤ 0.2 |
| RNHC | 0.798 |
| RNSR | ≤ 0.2 |
| RNCC | 0.704 |
| RNGF | ≤ 0.2 |
| RNHY | 0.361 |
| RNCR | ≤ 0.2 |
| QDYV | ≤ 0.2 |
| VSHT | ≤ 0.2 |
| KTMS | ≤ 0.2 |
| EVAF | ≤ 0.2 |
| RNQC | 0.82 |
| RNQN | 0.284 |
| RNQD | ≤ 0.2 |
| DNWC | ≤ 0.2 |
| RNWR | ≤ 0.2 |
| RNWC | 0.569 |
| TLDS | ≤ 0.2 |

| Variant | one-hybrid fitness for binding parS DNA |
| --- | --- |
| ARHI | ≤ 0.2 |
| RLVD | ≤ 0.2 |
| RLVT | 0.844 |
| RLKT | 0.799 |
| RLVP | ≤ 0.2 |
| RLKK | ≤ 0.2 |
| RLKR | ≤ 0.2 |
| PSIF | ≤ 0.2 |
| TTMY | ≤ 0.2 |
| IRGH | ≤ 0.2 |
| RNET | 0.498 |
| RNNT | 0.785 |
| RNNE | ≤ 0.2 |
| RNDT | 0.562 |
| RNNY | 0.434 |
| RNDF | ≤ 0.2 |
| PRSW | ≤ 0.2 |
| AEDR | ≤ 0.2 |
| SKLC | ≤ 0.2 |
| NKAA | ≤ 0.2 |
| RKAA | 0.62 |
| DKAA | ≤ 0.2 |
| RKFA | 0.549 |
| HLVN | ≤ 0.2 |

| Variant | one-hybrid fitness for binding parS DNA |
| --- | --- |
| EADC | ≤ 0.2 |
| DFRC | ≤ 0.2 |
| RFWF | ≤ 0.2 |
| RFLC | 0.85 |
| RFRC | 0.969 |
| RFQY | 0.462 |
| RFWC | 0.697 |
| NFLC | ≤ 0.2 |
| RFQC | 0.925 |
| DFLC | ≤ 0.2 |
| RFRP | ≤ 0.2 |
| DFQC | ≤ 0.2 |
| RFWR | ≤ 0.2 |
| SDQF | ≤ 0.2 |
| ENRG | ≤ 0.2 |
| CYNT | ≤ 0.2 |
| LSAC | ≤ 0.2 |
| TCKK | ≤ 0.2 |
| CTYA | ≤ 0.2 |
| TRDK | ≤ 0.2 |
| NFHC | ≤ 0.2 |
| RFYC | 0.867 |
| RFCD | ≤ 0.2 |
| RFCC | 0.87 |

| Variant | one-hybrid fitness for binding parS DNA |
| --- | --- |
| RFHC | 0.925 |
| DFHC | ≤ 0.2 |
| DFYC | ≤ 0.2 |
| RFSD | ≤ 0.2 |
| RFYN | 0.357 |
| RFSC | 0.935 |
| NFCC | ≤ 0.2 |
| DFSC | ≤ 0.2 |
| WVLH | ≤ 0.2 |
| GNCC | ≤ 0.2 |
| TRHF | ≤ 0.2 |
| VVNG | ≤ 0.2 |
| TLTV | ≤ 0.2 |
| PSGP | ≤ 0.2 |
| WTLF | ≤ 0.2 |
| RFVS | 0.892 |
| RFKS | 0.9 |
| RFVH | ≤ 0.2 |
| RFVD | ≤ 0.2 |
| RFKN | 0.441 |
| RFKH | 0.252 |
| VTDM | ≤ 0.2 |
| VYTF | ≤ 0.2 |
| PGDI | ≤ 0.2 |

| Variant | one-hybrid fitness for binding parS DNA |
| --- | --- |
| KILR | ≤ 0.2 |
| RKAP | ≤ 0.2 |
| RKFN | 0.295 |
| RKAS | 0.832 |
| RKAD | ≤ 0.2 |
| RKFS | 0.927 |
| RKFP | ≤ 0.2 |
| QHMA | ≤ 0.2 |
| SVPY | ≤ 0.2 |
| WRWT | ≤ 0.2 |
| FLPQ | ≤ 0.2 |
| WSPS | ≤ 0.2 |
| QVPW | ≤ 0.2 |
| RLAS | 1 |
| RLFD | ≤ 0.2 |
| RLAH | ≤ 0.2 |
| RLFN | 0.395 |
| RLAP | ≤ 0.2 |
| RLFS | 1.03 |
| HRSG | 0.277 |
| QDER | ≤ 0.2 |
| QMYS | ≤ 0.2 |
| YWTY | ≤ 0.2 |
| IAWK | ≤ 0.2 |

| Variant | one-hybrid fitness for binding parS DNA |
| --- | --- |
| PACN | ≤ 0.2 |
| RQVP | ≤ 0.2 |
| RQKF | 0.328 |
| RQKT | 0.819 |
| RQVT | 0.678 |
| RQVH | ≤ 0.2 |
| RQKQ | ≤ 0.2 |
| FSNE | ≤ 0.2 |
| TTGM | ≤ 0.2 |
| ILAP | ≤ 0.2 |
| ELIG | ≤ 0.2 |
| HFGL | ≤ 0.2 |
| DNSG | ≤ 0.2 |
| DNPA | ≤ 0.2 |
| RHIT | 0.581 |
| RSIT | 0.628 |
| RGIT | 0.278 |
| RPIT | ≤ 0.2 |
| RHPT | 0.336 |
| RHIH | ≤ 0.2 |
| RSPT | 0.372 |
| REIT | ≤ 0.2 |
| RCIT | 0.78 |
| YPCV | ≤ 0.2 |

| Variant | one-hybrid fitness for binding parS DNA |
| --- | --- |
| ALRC | ≤ 0.2 |
| TRWA | ≤ 0.2 |
| AHIG | ≤ 0.2 |
| RVGC | 0.934 |
| RVWC | 0.963 |
| RVQK | ≤ 0.2 |
| RVQC | 0.983 |
| RVGM | 0.306 |
| RVSD | ≤ 0.2 |
| RVWY | 0.49 |
| RVWM | 0.344 |
| RVQM | 0.278 |
| RVSC | 0.977 |
| RVGF | 0.254 |
| RVSH | ≤ 0.2 |
| PWHI | ≤ 0.2 |
| EAGG | ≤ 0.2 |
| TACV | ≤ 0.2 |
| YPGR | ≤ 0.2 |
| TVMC | ≤ 0.2 |
| GENW | ≤ 0.2 |
| CIYR | ≤ 0.2 |
| METI | ≤ 0.2 |
| RVCN | 0.438 |

| Variant | one-hybrid fitness for binding parS DNA |
| --- | --- |
| RVCC | 0.966 |
| RVLF | 0.259 |
| RVLK | ≤ 0.2 |
| RVLC | 0.958 |
| RVRH | 0.203 |
| RVRC | 0.851 |
| RVYC | 0.991 |
| RVRP | ≤ 0.2 |
| RVYQ | ≤ 0.2 |
| RVCP | ≤ 0.2 |
| RVYM | 0.314 |
| MFWG | ≤ 0.2 |
| QASK | ≤ 0.2 |
| RCDK | ≤ 0.2 |
| QSQF | ≤ 0.2 |
| PAVG | ≤ 0.2 |
| THLD | ≤ 0.2 |
| KYFM | ≤ 0.2 |
| RVHC | 0.965 |
| RVHM | 0.314 |
| RVHY | 0.481 |
| LVSM | ≤ 0.2 |
| LKVQ | ≤ 0.2 |
| LEMF | ≤ 0.2 |

| Variant | one-hybrid fitness for binding parS DNA |
| --- | --- |
| FCHS | ≤ 0.2 |
| SKPK | ≤ 0.2 |
| RMPC | 0.725 |
| RSPC | 0.421 |
| RMIL | ≤ 0.2 |
| RCPC | 0.698 |
| RPPC | ≤ 0.2 |
| RMPF | ≤ 0.2 |
| RMPP | ≤ 0.2 |
| RMIM | 0.324 |
| RMIC | 0.926 |
| EAKD | ≤ 0.2 |
| TVNA | ≤ 0.2 |
| CNTL | ≤ 0.2 |
| RLKN | 0.458 |
| RLVH | 0.223 |
| RLKS | 0.851 |
| RLVS | 1.03 |
| RLVN | 0.4 |
| RLKD | ≤ 0.2 |
| AHEK | ≤ 0.2 |
| MWPC | ≤ 0.2 |
| LAAP | ≤ 0.2 |
| QDYS | ≤ 0.2 |

| Variant | one-hybrid fitness for binding parS DNA |
| --- | --- |
| QTCI | ≤ 0.2 |
| PSAR | ≤ 0.2 |
| HTSF | ≤ 0.2 |
| AANC | ≤ 0.2 |
| RVPQ | ≤ 0.2 |
| RVPR | ≤ 0.2 |
| RVPG | 0.691 |
| RVIM | 0.261 |
| RVIK | ≤ 0.2 |
| RVIG | 0.904 |
| HAGS | ≤ 0.2 |
| VNPV | ≤ 0.2 |
| WRYW | ≤ 0.2 |
| TQTI | ≤ 0.2 |
| FACF | ≤ 0.2 |
| RMIN | 0.327 |
| RMPD | ≤ 0.2 |
| RMPS | 0.889 |
| RMPN | 0.262 |
| RMIS | 0.997 |
| RMID | ≤ 0.2 |
| FTGR | ≤ 0.2 |
| QRNV | ≤ 0.2 |
| PRGY | ≤ 0.2 |

| Variant | one-hybrid fitness for binding parS DNA |
| --- | --- |
| VCNT | ≤ 0.2 |
| KCVG | ≤ 0.2 |
| DLRC | ≤ 0.2 |
| PRLY | ≤ 0.2 |
| RWEC | 0.556 |
| RWEM | ≤ 0.2 |
| RWEA | 0.301 |
| RWEG | 0.563 |
| RWEF | ≤ 0.2 |
| RWEK | ≤ 0.2 |
| RWES | 0.712 |
| RWEI | ≤ 0.2 |
| RWEN | ≤ 0.2 |
| DQQE | ≤ 0.2 |
| CPRM | ≤ 0.2 |
| KRDI | ≤ 0.2 |
| DGLW | ≤ 0.2 |
| SLYE | ≤ 0.2 |

— a collection of fitness landscapes (doi:10.1016/j.celrep.2020.107928)
